The source of these data is PubChem BioAssay (NCATS).

Where “and” joins values, the source holds several entries; their conditions need not be identical. Identical values can stand only once. Results filed as inconclusive are left out. The source holds several records for some structures; these can differ, active in one and inactive in another. Calls of active or inactive are those of the source. Unless noted, the call rests on the fitted dose curve; in most records, active means well fitted curve in the direction sought with a large enough effect; inconclusive means small, poorly fitted or top-dose-only effect, or another doubt; inactive means no such curve, though single readings can be large; an effect the other way counts as inactive or inconclusive.

One assay deals with Papain (Carica papaya) (UniProt P00784). The experiment in a line: Primary qHTS assay for inhibitors of the protease papain (AID 1645873).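 Further: papain turnover of Z-FR-AMC read as the AMC fluorescence gain over 10 min; on the % scale 0 is the no-effect control and ±100 the full control effect.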
Assay [1] can be described thus: Primary qHTS for inhibitors of nuclear receptor binding SET domain protein 2 (NSD2) in an isogenic RCH-ACV NSD2 p.E1099K mutant (9B) (AID 1645876). Further: nearly all actives have a fitted effect of over 70% in size. Further: potency means the concentration at half of the fitted maximal effect. A general note: qHTS replaces the single test concentration by a dilution series.
Assay [2] is described as follows: Primary qHTS for inhibitors of nuclear receptor binding SET domain protein 2 (NSD2) in an RCH-ACV wild type WT cells (2C) (AID 1645877). Further: nearly all actives have a fitted effect of over 70% in size. Further: potency means the concentration at half of the fitted maximal effect.
The target in assay [3] is Metallo-beta-lactamase type 2 (Klebsiella pneumoniae) (UniProt C7C422). Put plainly: qHTS to identify inhibitors of the New Delhi Metallo-beta-lactamase (NDM): assay validation screen against the NCATS LOPAC Collection (AID 1794843). Further: on the % scale 0 is the no-effect control and ±100 the full control effect. Summed up:
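Absorbance at 485 nm from nitrocefin turnover (50 uM solution added), read at plateau, gives the read-out. Compounds in DMSO were incubated first with 2 nM final NDM-1 in pH 7.0 HEPES buffer containing 1 uM ZnSO4 and 0.01% Tween20.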

Assay [4] addresses Glutathione peroxidase 1 (Homo sapiens) (UniProt P07203). Put plainly: Primary qHTS Assay for Inhibitors of Recombinant Selenoprotein Glutathione Peroxidase 1 (GPX1) (AID 1845191). Further: nearly all actives have a fitted effect of over 65% in size. Further: potency means the concentration at half of the fitted maximal effect. Summed up:
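GR-coupled readout: NADPH consumption tracked by fluorescence, ex 340/em 450 nm, at t=0 and after 15 min at RT. Final mix 10 nM GPX1, 1 mM GSH, 0.5 mM CHP, 0.5 mM NADPH, 100 nM GR, 0.01% BSA, following 30 min enzyme–compound preincubation.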

Assay [5] concerns the target Catechol O-methyltransferase (Homo sapiens) (UniProt P21964). Put plainly: Confirmatory Screen for Target Class Profiling of Small Molecule Inhibitors of Methyltransferases (AID 1745852; calls by dose curve; further: potency means the concentration at half of the fitted maximal effect; on activity change, negative = inhibition: on the % scale 0 is the no-effect control and ±100 the full control effect). The following applies: MTase-Glo luminescence, SAH detection, recombinant enzyme; measured here: COMT max response; stronger effect = lower value.
Assay [6] concerns the target Guanidinoacetate N-methyltransferase (Homo sapiens) (UniProt Q14353). The description is as above. The following applies: MTase-Glo luminescence, SAH detection, recombinant enzyme; activity change, negative = inhibition: at 57.3 µM (top of the series) unless noted.
For assay [7], the target named is Nicotinamide N-methyltransferase (Homo sapiens) (UniProt P40261). The assay is described as above. The settings on record: MTase-Glo luminescence, SAH detection, recombinant enzyme; measured here: NNMT max response; stronger effect = lower value.
Assay [8] deals with Phenylethanolamine N-methyltransferase (Homo sapiens) (UniProt P11086). Described as above. The settings on record: MTase-Glo luminescence, SAH detection, recombinant enzyme; measured here: PNMT max response; stronger effect = lower value.
Assay [9] addresses N-terminal Xaa-Pro-Lys N-methyltransferase 1 (Homo sapiens) (UniProt Q9BV86). Put plainly: Confirmatory qHTS for Inhibitors of N-terminal methyltransferase 1 (NTMT1): MTaseGlo Assay (AID 1645874). Further: nearly all actives have a fitted effect of over 65% in size. Further: potency means the concentration at half of the fitted maximal effect.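 On activity change, negative = inhibition: luminescence from SAH made as NTMT1 methylates SPKRIA peptide using SAM; 0% = DMSO control and -100% = no-enzyme control.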 The method in brief: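 MTase-Glo luminescence measured SAH formed by 125 nM NTMT1 from 100 uM SAM and 1 uM SPKRIA peptide over 30 min at room temperature, following 15 min compound preincubation. Percent inhibition against no-enzyme and DMSO controls gave 4-parameter Hill fits.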

Papain (Carica papaya), sequence (P00784 whole entry, looked up, the tested form may be a part): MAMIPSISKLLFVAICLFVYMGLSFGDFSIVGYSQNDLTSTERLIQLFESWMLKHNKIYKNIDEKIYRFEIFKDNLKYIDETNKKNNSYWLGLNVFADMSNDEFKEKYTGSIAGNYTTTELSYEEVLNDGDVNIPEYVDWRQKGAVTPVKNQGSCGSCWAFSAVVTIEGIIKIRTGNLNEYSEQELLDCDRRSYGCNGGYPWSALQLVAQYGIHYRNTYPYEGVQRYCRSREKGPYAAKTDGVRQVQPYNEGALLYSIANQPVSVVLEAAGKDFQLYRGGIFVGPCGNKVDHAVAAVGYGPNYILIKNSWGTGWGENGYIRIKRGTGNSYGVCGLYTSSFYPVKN
Metallo-beta-lactamase type 2 (Klebsiella pneumoniae), sequence (C7C422 whole entry, looked up): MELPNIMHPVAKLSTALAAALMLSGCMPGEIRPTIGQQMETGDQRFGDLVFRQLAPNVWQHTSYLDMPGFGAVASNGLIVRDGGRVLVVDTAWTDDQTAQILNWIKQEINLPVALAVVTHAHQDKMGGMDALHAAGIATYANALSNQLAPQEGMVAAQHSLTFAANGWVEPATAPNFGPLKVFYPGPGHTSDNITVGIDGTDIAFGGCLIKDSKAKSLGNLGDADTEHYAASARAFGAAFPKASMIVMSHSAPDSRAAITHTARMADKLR
Glutathione peroxidase 1 (Homo sapiens), sequence (P07203 whole entry, looked up): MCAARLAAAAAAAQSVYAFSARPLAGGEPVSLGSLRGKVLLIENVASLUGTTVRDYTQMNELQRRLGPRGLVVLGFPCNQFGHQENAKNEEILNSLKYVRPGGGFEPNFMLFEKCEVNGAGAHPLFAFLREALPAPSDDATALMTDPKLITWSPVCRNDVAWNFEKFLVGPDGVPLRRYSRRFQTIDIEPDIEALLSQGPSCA
N-terminal Xaa-Pro-Lys N-methyltransferase 1 (Homo sapiens), sequence (Q9BV86 whole entry, looked up): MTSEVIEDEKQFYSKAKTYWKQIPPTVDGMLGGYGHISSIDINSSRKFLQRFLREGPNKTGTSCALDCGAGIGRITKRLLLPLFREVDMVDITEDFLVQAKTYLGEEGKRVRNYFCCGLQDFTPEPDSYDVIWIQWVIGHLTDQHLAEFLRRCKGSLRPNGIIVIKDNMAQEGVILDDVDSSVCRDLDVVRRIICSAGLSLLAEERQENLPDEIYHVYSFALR
Catechol O-methyltransferase (Homo sapiens), sequence (P21964 whole entry, looked up): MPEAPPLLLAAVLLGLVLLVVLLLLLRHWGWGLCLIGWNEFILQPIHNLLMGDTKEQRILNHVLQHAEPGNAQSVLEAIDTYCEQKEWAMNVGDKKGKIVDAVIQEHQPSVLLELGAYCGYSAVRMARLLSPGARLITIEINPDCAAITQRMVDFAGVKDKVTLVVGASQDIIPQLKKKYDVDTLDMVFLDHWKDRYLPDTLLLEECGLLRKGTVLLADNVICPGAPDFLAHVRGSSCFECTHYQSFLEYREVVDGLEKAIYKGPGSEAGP
Phenylethanolamine N-methyltransferase (Homo sapiens), sequence (P11086 whole entry, looked up): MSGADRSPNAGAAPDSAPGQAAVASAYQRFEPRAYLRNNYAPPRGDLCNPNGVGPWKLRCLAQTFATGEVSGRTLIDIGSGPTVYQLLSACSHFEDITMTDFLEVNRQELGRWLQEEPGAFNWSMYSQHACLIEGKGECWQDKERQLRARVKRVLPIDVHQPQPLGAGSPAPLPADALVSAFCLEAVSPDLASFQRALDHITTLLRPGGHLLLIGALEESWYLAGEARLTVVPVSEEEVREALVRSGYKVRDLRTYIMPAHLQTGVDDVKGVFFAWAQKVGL
Nicotinamide N-methyltransferase (Homo sapiens), sequence (P40261 whole entry, looked up): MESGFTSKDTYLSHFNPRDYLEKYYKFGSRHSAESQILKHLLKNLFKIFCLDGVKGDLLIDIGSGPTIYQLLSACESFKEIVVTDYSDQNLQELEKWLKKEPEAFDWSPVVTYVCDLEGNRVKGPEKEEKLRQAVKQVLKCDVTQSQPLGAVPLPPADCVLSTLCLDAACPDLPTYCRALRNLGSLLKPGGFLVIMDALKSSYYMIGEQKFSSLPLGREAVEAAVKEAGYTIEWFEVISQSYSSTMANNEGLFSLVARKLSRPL

For the molecule `COC(=O)[C@@H]1[C@H]2C[C@H]3c4[nH]c5ccccc5c4CCN3C[C@@H]2CC[C@@H]1O`, in the assay with Papain (Carica papaya), the outcome is “inactive”. Moreover, the Potency result in [1], in assay [2], in assay [3] and in assay [4] was “inactive” each time.
Take `COc1ccc(Cc2nccc3cc(OC)c(OC)cc23)cc1OC`: the outcome in the assay with Papain (Carica papaya) is “inactive”. In addition, the activity in assay [5] is -10.8%; in assay [7], -16.1%; in assay [8], -24.2%. Moreover, the activity change, negative = inhibition in [6] is -7.19%. Besides, the Potency result in [3] was “inactive”.
On to `Cc1cccc(C)c1OCC(C)N` (stereo not given), for which the outcome with Papain (Carica papaya) is “inactive”. Besides, the Potency entry in assay [1], in [2], in assay [3] and in assay [4] was “inactive” each time.
`CCN(CC)CCOC(=O)c1ccc(N)cc1`: the outcome in the assay with Papain (Carica papaya) was “inactive”. The Potency result in assay [1], in assay [2], in assay [3] and in assay [4] was “inactive” throughout.
For `Clc1ccc(C(c2ccc(Cl)cc2)n2cc[n+](CC(OCc3ccc(Cl)cc3Cl)c3ccc(Cl)cc3Cl)c2)cc1` (stereo not given), the outcome with Papain (Carica papaya) is “inactive”. In addition, the Potency in [1] and in assay [2] was 5.25 µM (active) in each case. Moreover, the Potency entry in assay [3] and in [4] was “inactive” in each case.
Consider `COc1cc2ncnc(Nc3ccc(F)c(Cl)c3)c2cc1OCCCN1CCOCC1`, for which the Potency in assay [9] was 7.58 µM (active); in assay [1], 23.7 µM (active) and 20.6 µM (active) and inactive; in assay [2], 10.6 µM (active) and 11.5 µM (active); in [6], 24.1 µM (active). For the same molecule, the activity in [5] was -74.8%; in assay [7] it was -60.5%; in assay [8], -74.4%.
Regarding `CC(C)(C)c1ccc(C(O)CCCN2CCC(C(O)(c3ccccc3)c3ccccc3)CC2)cc1` (stereo not given), the outcome with Papain (Carica papaya) was “inactive”. For the same molecule, the Potency result in assay [3] and in assay [4] was “inactive” throughout.
As for `CCN(CC)C(=O)c1ccc(O)c(OC)c1`, the outcome with Papain (Carica papaya) was “inactive”. Further, the Potency entry in [1], in assay [2], in [3] and in [4] was “inactive” throughout.
For the molecule `CC1=C(/C=C/C(C)=C/C=C/C(C)=C/C(=O)Nc2ccc(O)cc2)C(C)(C)CCC1`, the outcome with Papain (Carica papaya) is “inactive”. Also, the Potency was 1.88 µM (active) and 2.95 µM (active) in assay [1]; 1.88 µM (active) and 2.95 µM (active) in assay [2]. For the same molecule, the Potency result in assay [3] and in assay [4] was “inactive” in each case.
In the case of `O=C1NC(=O)C(c2ccccc2)(c2ccccc2)N1`, in the assay with Papain (Carica papaya), the outcome is “inactive”. The Potency result in assay [1], in [2] and in assay [3] was “inactive” throughout.
With `NC(N)=Nc1nc(CSCC/C(N)=N/S(N)(=O)=O)cs1`, the outcome in the assay with Papain (Carica papaya) was “inactive”. Also, the Potency entry in [1], in [2] and in assay [3] was “inactive” in each case.
With `COc1cccc(-c2cc(=O)c3ccccc3o2)c1N`, the outcome in the assay with Papain (Carica papaya) was “inactive”. Moreover, the Potency entry in assay [1], in [2], in assay [3] and in [4] was “inactive” in each case.
For `C[N+](C)(C)CC(=O)O`, the Potency entry in assay [1] and in assay [2] was “inactive” in each case.
Consider `CCS(=O)(=O)N1CC(CC#N)(n2cc(-c3ncnc4[nH]ccc34)cn2)C1`, for which the Potency in assay [1] was 18.6 µM (active); in assay [2], 16.6 µM (active).
For `NS(=O)(=O)c1cccc2c1C(=O)c1cccc(O)c1C2=O` the same measures were 1.66 µM (active) and 0.742 µM (active).
For the molecule `O=c1cc(N2CCOCC2)oc2c(-c3cccc4c3sc3ccccc34)cccc12`, the Potency was 3.32 µM (active) in assay [1] and 2.63 µM (active) in assay [2].
For `CN(C)Cc1cccc(N=C(c2ccccc2)c2c(O)[nH]c3cc(C(=O)N(C)C)ccc23)c1`, in that order: 16.6 µM (active) and 14.8 µM (active).
Consider `CC(C)(C)Cn1c(N)nc2ccc(-c3[nH]c(C(C)(C)C)nc3-c3ccc(F)cc3)nc21`, for which the Potency in assay [9] was 17.8 µM (active); in [1] it was 2.9 µM (active) and 16.6 µM (active); in assay [2], 2.58 µM (active) and 16.6 µM (active); in assay [4] it was 16.1 µM (active).
As to `Cc1ccc(F)c(NC(=O)Nc2ccc(-c3cccc4[nH]nc(N)c34)cc2)c1`, the Potency in [1] was 10.5 µM (active); in assay [2], 8.33 µM (active).
For the molecule `Cn1c(N2CCCCS2(=O)=O)nc(C(=O)NCc2ccc(F)cc2)c(O)c1=O`, the Potency result in assay [1] and in assay [2] was “inactive” each time.
Consider `CO[C@H]1C(=O)[C@]2(C)[C@@H](OC)C[C@H]3OC[C@@]3(OC(C)=O)[C@H]2[C@H](OC(=O)c2ccccc2)[C@]2(O)C[C@H](OC(=O)[C@H](O)[C@@H](NC(=O)OC(C)(C)C)c3ccccc3)C(C)=C1C2(C)C`, for which the Potency is 0.003 µM (active) in assay [1] and 0.0026 µM (active) in assay [2].
For `Cc1ccccc1C(C(=O)NC1CCCCC1)N(C(=O)Cn1ccnc1C)c1cccc(F)c1` (stereo not given) the same measures were “inactive” and “inactive”.
For `NC1CCC(Nc2nc(Nc3ccc(C(=O)N4CCCCC4)cc3)c3ncn(-c4cccc(F)c4)c3n2)CC1` (stereo not given), in that order: 1.84 µM (active) and 2.06 µM (active).
For `O=C(O)c1cc(O)c2c(c1)C(=O)c1cccc(O)c1C2=O`, in that order: “inactive” and “inactive”.
For the molecule `CO[C@@H](C(=O)N1Cc2[nH]nc(NC(=O)c3ccc(N4CCN(C)CC4)cc3)c2C1)c1ccccc1`, the Potency is 73.1 nM (active) and 118 nM (active) in assay [1]; 58 nM (active) and 52.5 nM (active) in assay [2].
Regarding `C=C1C(=O)OC(CCCCCCCC)C1C(=O)O` (stereo not given), the Potency entry in [1] and in assay [2] was “inactive” in each case.
`CCOc1ccc(Nc2nc(-c3c(C)nc4ccccn34)cs2)cc1`: the Potency entry in [9] and in assay [4] was “inactive” in each case. Also, the Potency in assay [1] was 0.183 µM (active); in assay [2], 183 nM (active) and inactive.
For the molecule `CCc1ccc(OCc2ccccc2C(=O)Nc2ccc3nc(C)cc(N)c3c2)cc1`, the Potency in assay [1] was 2.63 µM (active); in assay [2] it was 2.95 µM (active).
As to `O=C(O)c1cc(-c2ccccc2)nc2ccccc12`, the Potency entry in assay [1] and in [2] was “inactive” each time.
For `O=C(NC1CCOCC1)c1ccc(-c2cc(-c3cn[nH]c3-c3ccccn3)ccn2)cc1`, the Potency entry in assay [1] and in assay [2] was “inactive” in each case.
Consider `O=C(O)c1ccccc1C(=O)Nc1ccc(-c2ccccc2)cc1`, for which the Potency entry in [1] and in assay [2] was “inactive” each time.
For the molecule `O=C(O)c1c(Cl)c(Cl)c(Cl)c(Cl)c1-c1c2cc(I)c(=O)c(I)c-2oc2c(I)c(O)c(I)cc12`, the Potency in assay [9] is 9.55 µM (active); in assay [2] it was 9.34 µM (active). For the same molecule, the Potency entry in assay [4] is “inactive”.
Regarding `Cc1ccn(-c2ccc(-c3ncco3)cc2)c(=O)c1-c1ccc2nc(N)ncc2c1`, the Potency in assay [1] is 5.9 µM (active).
Turning to `N[C@H](CSC(c1ccccc1)(c1ccccc1)c1ccccc1)C(=O)O`, the Potency entry in assay [1] and in assay [2] was “inactive” each time.
For `COc1ccc(-c2coc3cc(O)cc(O)c3c2=O)cc1`, the Potency in [1] is 18.6 µM (active).
On the same count and under the same terms, the result for `COc1ccc2c(Oc3ccc(NC(=O)c4c(C)n(CC(C)(C)O)n(-c5ccccc5)c4=O)nc3)ccnc2c1` reads “inactive”.
As for `C[C@@H](O)[C@H]1C(=O)N2C(C(=O)O)=C(S[C@@H]3CN[C@H](C(=O)N(C)C)C3)[C@H](C)[C@H]12`, the Potency entry in assay [1] and in [2] was “inactive” in each case.
`NC(=O)c1ccc2nc(-c3ccc(Oc4ccc(Cl)cc4)cc3)[nH]c2c1`: the Potency in assay [1] is 14.5 µM (active) and 23.1 µM (active); in assay [2], 16.6 µM (active) and 16.4 µM (active).
Consider `NC(=O)c1cccc2[nH]c(-c3ccc([C@H]4CCCN4)cc3F)nc12`, for which the Potency in [1] is 14.8 µM (active); in [2] it was 10.5 µM (active).
